Laboratory results taken from the supplement of paper PMC7411054.
Counter-ions that a name gives are not always drawn.

Legend:
Settings in all cases: treatment time: 24 h
A549-ACTB-RAB5A [1] = assay: lowest phenotypically active concentration; higher = less potent
Summary of the method: (§1)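 Fifteen reporter lines derived from A549, HepG2 and WPMY1 cells by gene editing, carrying BFP for segmentation plus GFP and RFP/FusionRed markers, were exposed to 0.3, 1, 3 or 9 µM for 24 h in four wells each and imaged live. Live-cell features from each well were normalised to solvent control wells. A well set counted as deviating when ≥3 of 4 wells lay beyond the 95th percentile of control Euclidean distances, and as reproducible when the median replicate Pearson correlation exceeded the 95th percentile of non-replicates. Phenotypic activity was assigned only when both criteria were met.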

A549-GM130-SQSTM1 [2] = assay: as above
Summary of the method: as §1

HepG2-ACTB-RAB5A [3] = assay: as above
Summary of the method: as §1

HepG2-TP53BP1-CLTA [4] = assay: as above
Summary of the method: as §1

A549-ACTB-RAB5A [5] = assay: phenotypically active (imaging signature differs from DMSO and reproducible) at any of 0.3-9 uM (binary (1 = active, 0 = inactive)); higher = active
Summary of the method: as §1

A549-CANX-COX4 = assay: as above
Summary of the method: as §1

A549-GM130-SQSTM1 [6] = assay: as above
Summary of the method: as §1

A549-TP53BP1-CLTA = assay: as above
Summary of the method: as §1

A549-TUBA1B-RELA [7] = assay: as above
Summary of the method: as §1

HepG2-ACTB-RAB5A [8] = assay: as above
Summary of the method: as §1

HepG2-CANX-COX4 = assay: as above
Summary of the method: as §1

HepG2-GM130-SQSTM1 = assay: as above
Summary of the method: as §1

HepG2-TP53BP1-CLTA [9] = assay: as above
Summary of the method: as §1

HepG2-TUBA1B-RELA = assay: as above
Summary of the method: as §1

WPMY1-ACTB-RAB5A = assay: as above
Summary of the method: as §1

WPMY1-CANX-COX4 = assay: as above
Summary of the method: as §1

WPMY1-GM130-SQSTM1 = assay: as above
Summary of the method: as §1

WPMY1-TP53BP1-CLTA = assay: as above
Summary of the method: as §1

WPMY1-TUBA1B-RELA = assay: as above
Summary of the method: as §1

A549-TUBA1B-RELA [10] = assay: lowest phenotypically active concentration; higher = less potent
Summary of the method: as §1

| Compound | lowest phenotypically active concentration (A549-ACTB-RAB5A [1]) [µM] | lowest phenotypically active concentration (A549-GM130-SQSTM1 [2]) [µM] | lowest phenotypically active concentration (HepG2-ACTB-RAB5A [3]) [µM] | lowest phenotypically active concentration (HepG2-TP53BP1-CLTA [4]) [µM] | phenotypically active (A549-ACTB-RAB5A [5]) | phenotypically active (A549-CANX-COX4) | phenotypically active (A549-GM130-SQSTM1 [6]) | phenotypically active (A549-TP53BP1-CLTA) | phenotypically active (A549-TUBA1B-RELA [7]) | phenotypically active (HepG2-ACTB-RAB5A [8]) | phenotypically active (HepG2-CANX-COX4) | phenotypically active (HepG2-GM130-SQSTM1) | phenotypically active (HepG2-TP53BP1-CLTA [9]) | phenotypically active (HepG2-TUBA1B-RELA) | phenotypically active (WPMY1-ACTB-RAB5A) | phenotypically active (WPMY1-CANX-COX4) | phenotypically active (WPMY1-GM130-SQSTM1) | phenotypically active (WPMY1-TP53BP1-CLTA) | phenotypically active (WPMY1-TUBA1B-RELA) | lowest phenotypically active concentration (A549-TUBA1B-RELA [10]) [µM] |
| --- | --- | --- | --- | --- | --- | --- | --- | --- | --- | --- | --- | --- | --- | --- | --- | --- | --- | --- | --- | --- |
| Cc1cc2c(F)c(Oc3ncnn4cc(OC[C@@H](C)OC(=O)[C@H](C)N)c(C)c34)ccc2[nH]1 [brivanib-alaninate] | 9 | 9 | 9 | 3 | 1 (active) | 1 (active) | 1 (active) | 1 (active) | 0 (inactive) | 1 (active) | 1 (active) | 1 (active) | 1 (active) | 1 (active) | 1 (active) | 1 (active) | 1 (active) | 1 (active) | 1 (active) |  |
| COc1cc2c(cc1NS(=O)(=O)c1ccc(Br)cc1C)n(C)c(=O)n2C | 3 |  | 9 |  | 1 (active) | 1 (active) | 0 (inactive) | 1 (active) | 0 (inactive) | 1 (active) | 1 (active) | 1 (active) | 0 (inactive) | 1 (active) | 0 (inactive) | 0 (inactive) | 0 (inactive) | 0 (inactive) | 0 (inactive) |  |
| CCn1c(=O)n([C@H]2CCCN(c3nccc(-c4cc5ccccc5o4)n3)C2)c2ccccc21 | 3 | 3 |  |  | 1 (active) | 1 (active) | 1 (active) | 1 (active) | 1 (active) | 0 (inactive) | 0 (inactive) | 0 (inactive) | 0 (inactive) | 0 (inactive) | 0 (inactive) | 1 (active) | 0 (inactive) | 0 (inactive) | 0 (inactive) | 9 |
| CC(C)c1cnn2c(NCc3ccccc3)cc(NCCCCCCN)nc12 [BS 181 dihydrochloride] | 9 |  |  |  | 1 (active) | 1 (active) | 0 (inactive) | 1 (active) | 1 (active) | 0 (inactive) | 0 (inactive) | 0 (inactive) | 0 (inactive) | 0 (inactive) | 0 (inactive) | 1 (active) | 0 (inactive) | 1 (active) | 1 (active) | 9 |
| C[C@@H]1C[C@H]2[C@@H]3CCC4=CC(=O)C=C[C@]4(C)[C@@]3(Cl)[C@@H](O)C[C@]2(C)[C@@]1(OC(=O)c1ccco1)C(=O)CCl [mometasone furoate] | ≤ 0.3 | ≤ 0.3 |  |  | 1 (active) | 1 (active) | 1 (active) | 1 (active) | 1 (active) | 0 (inactive) | 0 (inactive) | 0 (inactive) | 0 (inactive) | 0 (inactive) | 0 (inactive) | 0 (inactive) | 1 (active) | 0 (inactive) | 0 (inactive) | ≤ 0.3 |
| CN(C)CC(=O)Nc1ccc2[nH]c(=O)c3ccccc3c2c1 [PJ 34 hydrochloride] | 9 | 9 | 9 | 9 | 1 (active) | 1 (active) | 1 (active) | 0 (inactive) | 1 (active) | 1 (active) | 1 (active) | 1 (active) | 1 (active) | 1 (active) | 1 (active) | 1 (active) | 1 (active) | 0 (inactive) | 1 (active) | 9 |
| CCCCc1oc2ccc(NS(C)(=O)=O)cc2c1C(=O)c1ccc(OCCCN(CCCC)CCCC)cc1 [dronedarone] | 3 | 3 | 9 | 9 | 1 (active) | 1 (active) | 1 (active) | 0 (inactive) | 1 (active) | 1 (active) | 0 (inactive) | 1 (active) | 1 (active) | 1 (active) | 1 (active) | 1 (active) | 0 (inactive) | 1 (active) | 1 (active) | 3 |
| CN1CCc2cccc3c2[C@H]1Cc1ccc(O)c(O)c1-3 [r(-)-apomorphine] | 9 | 9 |  |  | 1 (active) | 1 (active) | 1 (active) | 1 (active) | 1 (active) | 0 (inactive) | 0 (inactive) | 0 (inactive) | 0 (inactive) | 0 (inactive) | 1 (active) | 1 (active) | 1 (active) | 0 (inactive) | 1 (active) | 9 |
| COc1cc2ncnc(Nc3cccc(Br)c3)c2cc1OC | 3 | 9 |  | 9 | 1 (active) | 1 (active) | 1 (active) | 1 (active) | 1 (active) | 0 (inactive) | 0 (inactive) | 1 (active) | 1 (active) | 1 (active) | 0 (inactive) | 1 (active) | 1 (active) | 1 (active) | 0 (inactive) | 3 |
| COc1ccc(-c2cnc(-c3cccc4c3-c3ccccc3C4=O)o2)cc1 | ≤ 0.3 | ≤ 0.3 |  |  | 1 (active) | 1 (active) | 1 (active) | 1 (active) | 1 (active) | 0 (inactive) | 0 (inactive) | 0 (inactive) | 0 (inactive) | 0 (inactive) | 1 (active) | 1 (active) | 1 (active) | 1 (active) | 1 (active) | ≤ 0.3 |
| CCCOc1ccc(CCc2nc3cc(-c4c(C)noc4C)ccc3n2CCN2CCOCC2)cc1 | 9 |  | 9 | 9 | 1 (active) | 1 (active) | 0 (inactive) | 0 (inactive) | 0 (inactive) | 1 (active) | 1 (active) | 0 (inactive) | 1 (active) | 0 (inactive) | 0 (inactive) | 0 (inactive) | 0 (inactive) | 0 (inactive) | 0 (inactive) |  |
| CC1(C)O[C@@H]2C[C@H]3[C@@H]4C[C@H](F)C5=CC(=O)C=C[C@]5(C)[C@@]4(F)[C@@H](O)C[C@]3(C)[C@]2(C(=O)CO)O1 [fluocinolone acetonide] | ≤ 0.3 | ≤ 0.3 |  |  | 1 (active) | 1 (active) | 1 (active) | 1 (active) | 1 (active) | 0 (inactive) | 0 (inactive) | 0 (inactive) | 0 (inactive) | 0 (inactive) | 1 (active) | 0 (inactive) | 0 (inactive) | 0 (inactive) | 0 (inactive) | ≤ 0.3 |
| OCc1cc(C(O)CNCCCCCCOCCCCc2ccccc2)ccc1O (centres undefined) [salmeterol] | 9 | 9 | 9 | 9 | 1 (active) | 1 (active) | 1 (active) | 0 (inactive) | 1 (active) | 1 (active) | 0 (inactive) | 1 (active) | 1 (active) | 1 (active) | 1 (active) | 1 (active) | 1 (active) | 1 (active) | 1 (active) | 9 |
| C=C1CC[C@@H]2[C@](C)(CO)[C@H](O)CC[C@@]2(C)[C@@H]1C/C=C1/C(=O)OC[C@H]1O [Andrographolide] | 9 | 3 | 3 | 3 | 1 (active) | 1 (active) | 1 (active) | 0 (inactive) | 1 (active) | 1 (active) | 1 (active) | 1 (active) | 1 (active) | 1 (active) | 0 (inactive) | 0 (inactive) | 1 (active) | 0 (inactive) | 1 (active) | 9 |
| COc1c(Cl)cc2c([nH]c3cnccc32)c1NC(=O)c1cccnc1C [ML 120B dihydrochloride] | 9 | 3 | 9 | 9 | 1 (active) | 1 (active) | 1 (active) | 0 (inactive) | 1 (active) | 1 (active) | 1 (active) | 0 (inactive) | 1 (active) | 0 (inactive) | 0 (inactive) | 0 (inactive) | 0 (inactive) | 0 (inactive) | 0 (inactive) | 9 |
| O=C1/C(=C\c2ccncc2)CCC/C1=C\c1ccncc1 | 3 | 3 | 9 | 3 | 1 (active) | 1 (active) | 1 (active) | 0 (inactive) | 0 (inactive) | 1 (active) | 1 (active) | 1 (active) | 1 (active) | 1 (active) | 1 (active) | 1 (active) | 1 (active) | 1 (active) | 1 (active) |  |
| Nc1ncnc2[nH]nc(Nc3ccc(F)cc3)c12 | 9 |  | 9 | 9 | 1 (active) | 1 (active) | 0 (inactive) | 0 (inactive) | 1 (active) | 1 (active) | 0 (inactive) | 1 (active) | 1 (active) | 1 (active) | 1 (active) | 1 (active) | 1 (active) | 1 (active) | 1 (active) | 9 |
| CCCCOc1c(C(=O)c2c(F)cc(C)cc2F)cnc2[nH]ncc12 | ≤ 0.3 | 1 | 3 | 3 | 1 (active) | 1 (active) | 1 (active) | 0 (inactive) | 1 (active) | 1 (active) | 0 (inactive) | 1 (active) | 1 (active) | 1 (active) | 1 (active) | 1 (active) | 0 (inactive) | 0 (inactive) | 1 (active) | ≤ 0.3 |
| CC/C(=C(/c1ccccc1)c1ccc(OCCN(C)C)cc1)c1ccccc1 [tamoxifen] | 3 | 3 | 9 | 9 | 1 (active) | 1 (active) | 1 (active) | 0 (inactive) | 1 (active) | 1 (active) | 0 (inactive) | 1 (active) | 1 (active) | 1 (active) | 1 (active) | 1 (active) | 1 (active) | 1 (active) | 1 (active) | 3 |
| Cc1cc(Nc2ccc(NC(=O)c3ccc(Nc4ccnc5ccccc45)cc3)cc2)nc(N)n1 | 1 | 1 | 9 | 3 | 1 (active) | 0 (inactive) | 1 (active) | 1 (active) | 1 (active) | 1 (active) | 0 (inactive) | 1 (active) | 1 (active) | 1 (active) | 1 (active) | 0 (inactive) | 1 (active) | 1 (active) | 1 (active) | 1 |
| O=C(O)Cc1cccc(OCCCN(Cc2cccc(C(F)(F)F)c2Cl)CC(c2ccccc2)c2ccccc2)c1 [GW 3965 hydrochloride] | 9 |  |  |  | 1 (active) | 1 (active) | 0 (inactive) | 0 (inactive) | 0 (inactive) | 0 (inactive) | 1 (active) | 0 (inactive) | 0 (inactive) | 1 (active) | 0 (inactive) | 0 (inactive) | 0 (inactive) | 0 (inactive) | 0 (inactive) |  |
| CC(C)OC(=O)c1cc2c(OCC(O)CNC(C)(C)C)cccc2[nH]1 (centres undefined) | 3 | 9 | 9 | 3 | 1 (active) | 0 (inactive) | 1 (active) | 1 (active) | 1 (active) | 1 (active) | 0 (inactive) | 0 (inactive) | 1 (active) | 1 (active) | 1 (active) | 1 (active) | 1 (active) | 1 (active) | 1 (active) | 3 |
